This assay has as its target Glucose transporter (Leishmania mexicana) (UniProt O61059). As to the kind of experiment: ST_JUDE_LEISH: Cytotoxicity at 2uM final concentration against transgenic Leishmania Mexicana promastigotes LmGT2 that are glucose transport deficient and complemented with the L. Mexicana glucose transporter 2. Activity is measured by DNA content using SYBR green in vitro. The format is functional.
Take `CCCCCCOc1ccc(/C(N)=N\Cc2ccccc2)c2c1CCCC2`: the inhibition is 0.11%. For `CCOc1cc(Cc2cnc(N)nc2N)cc(OCC)c1OCCCCC(=O)OC`, the inhibition is 0.19%.

On to `COc1ccc(CNC2CCN(C)CC2)cc1-c1ccc(S(=O)(=O)NCCc2ccccn2)s1`, for which the inhibition amounted to 0.29%.

As for `N#Cc1ccc(CN2CCC(NC(=O)c3ccc(-c4nnc(-c5cccc6ccccc56)o4)cc3)CC2)cc1`, the inhibition is -1.38%.

Take `O=C(CSc1cccc[n+]1[O-])c1ccc(Cc2ncc(C(F)(F)F)cc2Cl)s1`: the inhibition was found to be 10.7%. As to `N#Cc1ccc(N(CCOc2ccc(Cl)c(F)c2)Cc2ccccc2C(F)(F)F)cc1C(F)(F)F`, the inhibition was -1.25%. For `COc1ccc(Cc2c(C)nc3nc(N)nc(N)c3c2C)cc1`, the inhibition was 34.5%. With `Cc1cnc(-c2ccc(NC(=O)N3CCc4cc5nccc(N6CCN7CCC[C@H]7C6)c5cc43)c3ccccc23)o1`, the inhibition was 4.04%.

For `O=C(O)/C=C/c1cccc(F)c1F`, the inhibition was 2.66%. Consider `CCCOC(=O)c1ccc(OCCCON2C(=N)N=C(N)NC2(C)C)cc1`, for which the inhibition turned out to be 5.01%.

As to `Cn1c(Sc2ncnc3sccc23)nc2ccccc21`, the inhibition turned out to be 2.32%.

As to `O=[N+]([O-])c1cccc(-c2nc3cc(C4=NC5CCCCC5N4)ccc3[nH]2)c1` (centres undefined), the inhibition was 1.26%. As for `Clc1cc(Nc2ccnc3ccc(Br)cc23)ccc1Oc1ccc(Cl)c2ccccc12`, the inhibition came to 2.81%.

Take `Cc1cc(NCCCN2CCCC2=O)n2c(nc3ccccc32)c1C#N`: the inhibition is 2.22%. For `Oc1ccc(CCNc2nc(NCCCOc3ccccc3-c3ccncc3)nc(N3CCNCC3)n2)cc1`, the inhibition was 5.3%. For `OCCN1CCN(Cc2cccc(-c3cccc(-c4nc5cc(F)ccc5[nH]4)c3)c2)CC1`, the inhibition was -0.17%. Consider `CCc1c[nH]c2c(N3CCCCC3=O)cc(C(=O)N[C@@H](Cc3ccccc3)[C@H](O)CNCc3cccc(OC)c3)cc12`, for which the inhibition was 0.87%.

Regarding `CC(=O)Nc1ccc(CN2Cc3ccc(NC(=O)Nc4ccc(Oc5ccccc5)cc4)cc3C2)s1`, the inhibition came to 1.94%. As to `CCOc1cc(CC)ccc1C1CCN(CCN2CCC(NC(=O)c3ccc(-c4ccc(C#N)cc4)cc3)CC2)CC1`, the inhibition is 1.19%. Regarding `COc1ccc(Nc2cc(C)nc(NCc3ccc4c(c3)OCO4)n2)cc1`, the inhibition turned out to be 1.69%. The figure for `Oc1ccccc1N1CCN(c2ccc(-c3nc4ccccc4[nH]3)cn2)CC1` is 0.57%; for `CCC[C@@H]([C@@H](CC1CCCCC1)C(=O)N[C@H](C(=O)Nc1nccc(N)n1)C(C)(C)C)N(O)C=O` it is 4.24%. As for `COc1ccccc1CCNc1nc(C)cc(N[C@@H](Cc2ccccc2)C(=O)NCCOc2ccccc2)n1`, the inhibition is -2.09%. As for `CCC1(c2ccccc2)N=C(N)N(CCCc2ccccc2)C1=O` (centres undefined), the inhibition was determined as 0.85%. Turning to `CC(C)(C)Nc1cc(C(=O)N[C@@H](Cc2ccccc2)[C@H](O)CNC2CCOCC2)cc(N2CCCCS2(=O)=O)c1`, the inhibition was -0.61%.

Regarding `C=CCn1c(Sc2ccc(C#N)c([N+](=O)[O-])c2)nnc1-c1ccc(OC)cc1`, the inhibition was found to be 3.25%. Consider `c1ccc(-c2ccc(-c3csc(Nc4ccncc4)n3)cc2)cc1`, for which the inhibition turned out to be 1.13%.

Take `Clc1ccc2c(NCc3ccccn3)ccnc2c1`: the inhibition is 4.77%. `COc1ccc2c(c1)CC(CNC[C@H](O)c1cccc(Cl)c1)CC2` (some centres undefined): the inhibition worked out at 1%. `CCCCSc1nc2c(c(=O)n1Cc1ccco1)C1(CCCCC1)Cc1ccccc1-2`: the inhibition turned out to be 1.89%. The figure for `CC1CCN(CC[C@H]2CCCN2S(=O)(=O)c2cccc(NC(=O)c3cc4ccccc4s3)c2)CC1` is 3.15%; for `CC(C)=C(C(=O)OCc1ccccc1)N1C(=O)[C@@H](NC(c2ccccc2)(c2ccccc2)c2ccccc2)[C@H]1[S+]([O-])CC(=O)OC(C)(C)C` (some centres undefined) it is 0.75%. The figure for `COc1ccc(CN2CCCC(OC(c3ccc(F)cc3)c3ccc(F)cc3)C2)c(O)c1` (centres undefined) is 9.65%. As for `O=C(Cn1cnc2c(nnn2Cc2ccccc2F)c1=O)Nc1ccc2c(c1)OCCO2`, the inhibition was -0.43%. Take `Cc1ccc(C(=O)Nc2ccc(Cl)c(N3CCN(CCc4ccccc4)CC3)c2)cc1`: the inhibition was 6.51%. As for `Cn1ccnc1S(=O)(=O)CCNCc1ccc(-c2ccc3ncnc(Nc4ccc(OCc5cccc(F)c5)c(Cl)c4)c3c2)o1`, the inhibition turned out to be 0.71%.

Turning to `O=C(NCCc1ccccc1)[C@H](Cc1ccccc1)Nc1ccnc(NCC2CCCCC2)n1`, the inhibition worked out at 0.61%. `COc1cccc2cc(C(=O)N[C@@H](CC(C)C)C(=O)N[C@H](/C=N/NC(=O)Cc3cccnc3)CCc3ccccc3)oc12`: the inhibition came to 1.75%. As to `COc1ccc2nccc([C@@H](O)CN3CCC(NC(=O)C(c4ccccc4C)N4CCC(Cc5ccccc5)CC4)CC3)c2c1` (some centres undefined), the inhibition was 2.38%.

Broadly, the inhibition is the relative decrease from the control value, in per cent.

For the origin of these results see ChEMBL document CHEMBL3433997, “St. Jude Leishmania screening dataset” (2016).
